Giardia FBPA inh-1: inhibitors of Giardia lamblia fructose-1,6-bisphosphate aldolase | purified Giardia FBPA | 0.71% of 290,000 active | Potency, µM (top dose mostly 59.6 µM), usual class: inhibitors | A8B2U2; further: nearly all actives have a fitted effect of over 55% in size
Target sequence (A8B2U2 whole entry, looked up): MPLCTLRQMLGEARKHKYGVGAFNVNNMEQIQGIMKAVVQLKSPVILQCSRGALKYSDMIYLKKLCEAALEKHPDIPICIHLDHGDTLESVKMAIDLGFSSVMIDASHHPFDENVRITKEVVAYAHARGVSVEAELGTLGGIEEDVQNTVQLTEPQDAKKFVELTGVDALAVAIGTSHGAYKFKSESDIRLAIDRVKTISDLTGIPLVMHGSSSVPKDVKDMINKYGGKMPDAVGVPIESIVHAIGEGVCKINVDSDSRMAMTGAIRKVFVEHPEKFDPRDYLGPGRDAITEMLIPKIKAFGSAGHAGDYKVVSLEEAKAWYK
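40 nM FBPA preincubated 10 min at RT with compound (up to 57.5 uM final), then substrate plus GAPDH/TPI/NAD/arsenate coupling and diaphorase/resazurin added. Fluorescence read after 20 min at RT, 525/598 nm.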
Cruzain noTriton: inhibitors of Trypanosoma cruzi cruzain without detergent; P25779; purified cruzain, Z-FR-AMC fluorescence, no detergent; Potency, µM, most hits filed as inhibitors; 2.3% of 200,000 active; AID 1476; further: nearly all actives have a fitted effect of over 40% in size
Target sequence (P25779 123-467 limits assumed): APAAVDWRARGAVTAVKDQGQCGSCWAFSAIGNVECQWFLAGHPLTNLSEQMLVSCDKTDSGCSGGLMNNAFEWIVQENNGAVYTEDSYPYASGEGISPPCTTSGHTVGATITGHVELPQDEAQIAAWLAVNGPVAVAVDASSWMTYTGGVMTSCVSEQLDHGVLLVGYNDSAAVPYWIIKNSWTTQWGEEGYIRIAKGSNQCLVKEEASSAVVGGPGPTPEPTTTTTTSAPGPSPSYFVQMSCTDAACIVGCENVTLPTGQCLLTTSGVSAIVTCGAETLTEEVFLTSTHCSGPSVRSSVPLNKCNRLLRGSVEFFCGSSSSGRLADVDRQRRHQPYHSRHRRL
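Detergent-free condition (0.00005% Triton X-100) in acetate buffer pH 5.5 with DTT. 1.5 nM enzyme and compound were pre-mixed 15 min, then 2 uM Z-FR-AMC substrate added; reaction progress from fluorescence change between first and third reads (60 s).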
Cruzain Triton: blocks cruzain activity in presence of Triton detergent; P25779; Potency, µM, hits mostly inhibitors; 0.43% of 200,000 active; purified cruzain, Z-FR-AMC fluorescence, 0.01% Triton; further: nearly all actives have a fitted effect of over 40% in size
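Sodium acetate buffer (100 mM, pH 5.5) containing 5 mM DTT and 0.01% Triton X-100 hosted 1.5 nM cruzain and test compound for 15 min at room temperature. Cleavage of 2 uM Z-FR-AMC was then tracked by fluorescence.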
Papain inh: counter-screen for cruzain inhibitors: papain inhibition; shares compounds with Cruzain Triton; purified papain, Z-FR-AMC fluorescence cleavage; Potency, µM, most hits filed as inhibitors; 41% of 410 active; AID 2161; further: nearly all actives have a fitted effect of over 35% in size
Giardia growth: blocks growth of Giardia lamblia trophozoites; shares compounds with Giardia FBPA inh-1; Potency, µM (series often up to 57.5 µM), usual class: inhibitors; 5% of 1,500 active; AID 2785; Giardia lamblia trophozoite growth inhibition;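 further: trophozoites exposed to compound for 48 h at 37 °C; nearly all actives have a fitted effect of over 70% in size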
Mammalian tox: mammalian cytotoxicity of Giardia aldolase inhibitor hits. shares compounds with Giardia FBPA inh-1. mammalian cell viability counter-screen, qHTS. Potency, µM (top dose mostly 57.5 µM), most hits filed as inhibitors. 4% of 1,500 active. AID 2786;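 further: Chinese hamster ovary cells used as mammalian cytotoxicity surrogate; viability measured as cellular ATP by luminescence; compound exposure lasted 48 h before reading; nearly all actives have a fitted effect of over 60% in size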
Giardia FBPA inh-2: confirmation of Giardia fructose-bisphosphate aldolase inhibitors | purified Giardia aldolase enzyme activity, qHTS | 5% of 1,500 active | shares compounds with Giardia FBPA inh-1 | AID 2787 | Potency, µM (top dose mostly 57.5 µM), actives largely listed as inhibitors; further: nearly all actives have a fitted effect of over 45% in size
Rabbit aldolase: rabbit FBP aldolase inhibition by Giardia aldolase hits; 4% of 1,500 active; shares compounds with Giardia FBPA inh-1; Potency, µM (series often up to 57.5 µM), actives largely listed as inhibitors; Rabbit muscle FBPA enzyme inhibition, selectivity counter-screen; further: nearly all actives have a fitted effect of over 60% in size
GAPDH coupling: counter-screen for Giardia aldolase inhibitors: GAPDH coupling enzyme. shares compounds with Giardia FBPA inh-1. GAPDH coupling enzyme counterscreen, biochemical, qHTS. Potency, µM (titrated, usually from 57.5 µM), usual class: inhibitors. 6% of 1,500 active. AID 2795; further: nearly all actives have a fitted effect of over 55% in size
Numbers stand for hits; [ ] = dose if it differs, or a comment. The full list was thinned out, with hits kept by preference. The call rests on the fitted dose curve; in most records, active means well fitted curve in the direction sought with a large enough effect; inconclusive means small, poorly fitted or top-dose-only effect, or another doubt; inactive means no such curve, though single readings can be large; an effect the other way counts as inactive or inconclusive.

What do the screens show for `COc1cc(CN2CCC(C(=O)NCC(C)(C)CN(C)C)CC2)ccc1OCc1ccccc1`?
Giardia FBPA inh-1: 22.4µM; Giardia growth: inconclusive; Mammalian tox: inactive; Giardia FBPA inh-2: inactive; Rabbit aldolase: inactive; GAPDH coupling: inactive

What do the screens show for `Cc1ccc(NC(=O)c2sc(=S)n(-c3cc(C)ccc3F)c2N)cc1`?
Giardia FBPA inh-1: 18µM; Giardia growth: inactive; Mammalian tox: inactive; Giardia FBPA inh-2: inactive; Rabbit aldolase: inconclusive; GAPDH coupling: inactive

Results for Cc1ccc(NC(=O)NCc2c(-n3cccc3)sc3c2CCCC3)c(Cl)c1 ?
Cruzain noTriton: inactive; Cruzain Triton: inactive

How did CCS(=O)(=O)c1c(Nc2ccc(F)c(Cl)c2)sc(C(=O)c2ccccc2)c1N do in these assays?
Cruzain noTriton: inactive; Cruzain Triton: inactive

Results for O=C(O)CNC(=O)c1ccc(CO)o1 ?
Cruzain noTriton: inactive; Cruzain Triton: inactive

Results for O=C(Nc1nnc(S(=O)(=O)N2CCOCC2)s1)c1ccc(F)cc1 ?
Giardia FBPA inh-1: 16µM; Cruzain noTriton: inactive; Cruzain Triton: inactive; Giardia growth: inconclusive; Mammalian tox: inactive; Giardia FBPA inh-2: inconclusive; Rabbit aldolase: inconclusive; GAPDH coupling: 40µM

How did Cc1nc2ccc(S(=O)(=O)N(CC(=O)Nc3ccc(F)cc3F)Cc3ccccc3)cc2s1 do in these assays?
Cruzain noTriton: inconclusive; Cruzain Triton: inactive

How did COc1cc2c(cc1NC(=O)CSc1nccn1C)oc1ccccc12 do in these assays?
Giardia FBPA inh-1: inactive; Cruzain noTriton: inactive; Cruzain Triton: inactive

How did Cc1ccc(C(=O)Nc2nnc(S(=O)(=O)N3CCOCC3)s2)cc1 do in these assays?
Giardia FBPA inh-1: 18µM; Cruzain noTriton: inactive; Cruzain Triton: inactive; Giardia growth: inconclusive; Mammalian tox: inactive; Giardia FBPA inh-2: inconclusive; Rabbit aldolase: inconclusive; GAPDH coupling: 25µM

How did COc1ccccc1CNC(=O)C1CCN(C2=NS(=O)(=O)C(c3ccc(C)c(C)c3)=C2C)CC1 do in these assays?
Cruzain noTriton: inactive; Cruzain Triton: inactive

Results for Cc1ccccc1NC(=O)CSc1nc2nccnc2c(=O)n1CCc1c[nH]c2ccccc12 ?
Cruzain noTriton: inconclusive; Cruzain Triton: inactive

What do the screens show for `Cc1ccc(-n2c(C)cc(/C=N/NC(=O)Cn3c4ccccc4c(=O)c4ccccc43)c2C)cc1`?
Giardia FBPA inh-1: inactive; Cruzain noTriton: inconclusive; Cruzain Triton: inactive

What do the screens show for `CCOC(=O)N1CCN(/[N+]([O-])=N/Oc2ccc([N+](=O)[O-])cc2[N+](=O)[O-])CC1`?
Giardia FBPA inh-1: inactive

How did N#CCC(=O)N/N=C/c1cn(Cc2ccc(Cl)cc2Cl)c2ccccc12 do in these assays?
Giardia FBPA inh-1: inactive

How did CC(=O)Nc1ccc(S(=O)(=O)Nc2cccc3cccnc23)cc1 do in these assays?
Giardia FBPA inh-1: inactive

How did CSc1ccccc1NC(=O)CN(C)Cc1cccc(Cl)c1 do in these assays?
Giardia FBPA inh-1: 22.3µM; Giardia growth: inactive; Mammalian tox: inactive; Giardia FBPA inh-2: inactive; Rabbit aldolase: inactive; GAPDH coupling: inactive

How did CC(C)Oc1ccc(C(=O)N2CCC(c3nc4ccccc4o3)CC2)cc1 do in these assays?
Cruzain noTriton: inactive; Cruzain Triton: inactive

What do the screens show for `Cc1oc(-c2ccc(C(=O)N(C)Cc3ccccc3)cc2)nc1CN1CCc2ccccc21`?
Cruzain noTriton: inactive; Cruzain Triton: inactive

Results for CCN1CCN(CCOCCOc2ccccc2)CC1 ?
Giardia FBPA inh-1: 25.1µM; Giardia growth: inconclusive; Mammalian tox: inactive; Giardia FBPA inh-2: inactive; Rabbit aldolase: inactive; GAPDH coupling: inactive

What do the screens show for `Cc1nccn1CCOc1ccc(Cl)cc1`?
Giardia FBPA inh-1: 25.1µM; Giardia growth: inactive[10.4 µM]; Mammalian tox: inactive; Giardia FBPA inh-2: inactive; Rabbit aldolase: inactive; GAPDH coupling: inactive

How did CN(CC(=O)NCc1ccccc1)Cc1cccc(F)c1 do in these assays?
Giardia FBPA inh-1: 10µM; Giardia growth: inactive; Mammalian tox: inactive; Giardia FBPA inh-2: inactive; Rabbit aldolase: inactive; GAPDH coupling: inactive

Results for COc1ccccc1CNc1ncnc2ccc(-c3ccccc3OC)cc12 ?
Giardia FBPA inh-1: inactive; Cruzain noTriton: inactive; Cruzain Triton: inactive

Results for CCCCN(C)S(=O)(=O)c1cc(-c2cc(C)no2)ccc1C ?
Cruzain noTriton: inactive; Cruzain Triton: inactive

Results for COc1ccc(CNC(=O)c2ccc3c(c2)nc2n3CCC(C)C2)c(OC)c1 (stereo not drawn) ?
Cruzain noTriton: inactive; Cruzain Triton: inactive

Results for Cc1ccccc1N1CC(C(=O)Nc2nnc(SCC(=O)Nc3nccs3)s2)CC1=O (stereo not drawn) ?
Giardia FBPA inh-1: inactive; Cruzain noTriton: inactive; Cruzain Triton: inactive

What do the screens show for `ON=C1CCCCC1`?
Cruzain noTriton: inactive; Cruzain Triton: inactive

What do the screens show for `NNC(=O)c1cc2ccccc2cc1O`?
Giardia FBPA inh-1: inactive; Cruzain noTriton: inactive; Cruzain Triton: inactive

How did O=C(NNC(=O)c1ccccc1[N+](=O)[O-])c1ccccn1 do in these assays?
Giardia FBPA inh-1: 16µM; Giardia growth: inactive[10.4 µM]; Mammalian tox: inactive; Giardia FBPA inh-2: inactive; Rabbit aldolase: inactive; GAPDH coupling: inactive

What do the screens show for `Cc1nc(COC(=O)c2cc(O)c3ccccc3c2O)cs1`?
Giardia FBPA inh-1: 19.9µM; Giardia growth: inactive[10.4 µM]; Mammalian tox: inactive; Giardia FBPA inh-2: inconclusive; Rabbit aldolase: inconclusive; GAPDH coupling: inconclusive

Results for Cc1nc2c(=O)n(C)c(=O)nc-2n(C)n1 ?
Giardia FBPA inh-1: inconclusive; Cruzain noTriton: 0.5µM; Cruzain Triton: 1µM; Papain inh: inactive; Giardia growth: 5µM; Mammalian tox: 16µM; Giardia FBPA inh-2: 4µM; Rabbit aldolase: 4µM; GAPDH coupling: 2.2µM

Results for CCCOc1ccc(-c2cccc(NS(=O)(=O)c3ccc(CC)cc3)c2)nn1 ?
Cruzain noTriton: inactive; Cruzain Triton: inactive

What do the screens show for `O=[N+]([O-])c1cccc(-c2ncc3ccccn23)c1`?
Giardia FBPA inh-1: inactive
